TrxR1 substrate = is turned over as a substrate by rat TrxR1; 390,000 tested, 0.01% active; Potency, µM (series often up to 114 µM), for inactives: at the highest dose activity change, negative = substrate turnover; purified TrxR1 substrate turnover, NADPH consumption readout; O89049; AID 588456; further: potency means the concentration at half of the fitted maximal effect; on the % scale 0 is the no-effect control and ±100 the full control effect; nearly all actives have a fitted effect of over 50% in size
Target sequence (O89049 whole entry, looked up): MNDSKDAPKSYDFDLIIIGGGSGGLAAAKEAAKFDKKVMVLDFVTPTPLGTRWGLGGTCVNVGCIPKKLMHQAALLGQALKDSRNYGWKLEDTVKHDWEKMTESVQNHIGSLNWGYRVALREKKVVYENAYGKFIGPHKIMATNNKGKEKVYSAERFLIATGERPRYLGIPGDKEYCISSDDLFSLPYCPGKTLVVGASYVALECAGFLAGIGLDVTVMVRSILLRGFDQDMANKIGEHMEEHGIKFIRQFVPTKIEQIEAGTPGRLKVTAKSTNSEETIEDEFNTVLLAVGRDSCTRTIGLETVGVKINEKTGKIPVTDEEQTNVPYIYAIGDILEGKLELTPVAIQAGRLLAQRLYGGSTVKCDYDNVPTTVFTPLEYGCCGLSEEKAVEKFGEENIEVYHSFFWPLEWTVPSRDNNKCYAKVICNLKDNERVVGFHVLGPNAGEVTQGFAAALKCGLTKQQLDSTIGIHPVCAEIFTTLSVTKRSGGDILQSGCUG
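Rat TrxR1, dispensed at 90 nM, was prereduced with 400 uM NADPH (final) for 5 min at ~22 deg C, then incubated with compound 15 min before 400 uM selenite. A first-read NADPH fluorescence drop versus no-compound background flagged substrates.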
TrxR1 inh = rat TrxR1 inhibition | 390,000 tested, 1% active | AID 588453 | recombinant rTrxR1, NADPH fluorescence consumption, selenite substrate | O89049 | Potency, µM (titrated, usually from 114 µM), without a hit: at the highest dose activity change, negative = inhibition, most hits filed as inhibitors; further: potency means the concentration at half of the fitted maximal effect; on the % scale 0 is the no-effect control and ±100 the full control effect; nearly all actives have a fitted effect of over 65% in size
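Rat TrxR1 (90 nM in the dispensed reagent) was pre-reduced with 400 uM NADPH for 5 min at room temperature, then incubated with compound for 15 min. After 400 uM selenite was added, NADPH fluorescence (Ex 340/Em 450 nm) was followed for 8 min.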
Pin1 inhibitor = human Pin1 inhibition; Q13526; Pin1 FP peptide displacement, HiFluor488, 10 min; Potency, µM (top dose mostly 115 µM), without a hit: top-dose activity, negative = inhibition, most hits filed as inhibitors; 390,000 tested, 0.009% active; AID 504891; active means well fitted inhibition curve with a large enough effect in the polarisation, with a control signal flat, not every such curve was filed as active; inconclusive means small, poorly fitted or top-dose-only effect, or effect the other way, or a change in a side signal; inactive means no such curve, though single readings can be large or run the other way; the % refers to the polarisation; further: potency means the concentration at half of the fitted maximal effect; on the % scale 0 is the no-effect control and ±100 the full control effect
Target sequence (Q13526 whole entry, looked up): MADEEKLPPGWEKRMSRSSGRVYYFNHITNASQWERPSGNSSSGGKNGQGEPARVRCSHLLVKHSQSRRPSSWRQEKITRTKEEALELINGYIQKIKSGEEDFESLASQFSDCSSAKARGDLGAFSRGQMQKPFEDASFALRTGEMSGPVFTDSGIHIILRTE
Akt phos inh = Akt phosphorylation inhibition; Neuro2A IGF-stimulated pAkt S473 HTRF, 20 min; active compounds read low; activity change, % for hits at 50 µM; 360,000 tested, 0.32% active; AID 651550; in the data active means activity change below about -80%; inconclusive means mostly about -51% to -80%; further: on the % scale 0 is the no-effect control and ±100 the full control effect
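Neuro2A cells (4,500/well, DMEM with 0.5% FBS) were treated with compound at a single 50 µM final concentration, stimulated with 6 nM IGF for 20 min at 37 °C, and lysed. Phospho-Akt Ser473 was read by HTRF as 665/615 ratio ×10^4.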
N370S GC = inhibitors or activators of N370S glucocerebrosidase for Gaucher disease; 330,000 tested, 0.092% active; N370S GC spleen homogenate, 4MU-glucoside fluorescence; Potency, µM (series often up to 59.4 µM), for inactives: at the top dose activity change, negative = inhibition, hits mostly inhibitors; P04062;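 further: potency means the concentration at half of the fitted maximal effect; 0% = full enzyme activity and -100% = no enzyme basal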
AT treatment = potential ataxia-telangiectasia treatments restoring KAP-1 phosphorylation. F2112 A-T fibroblasts, KAP-1 phosphorylation AlphaLISA; neocarzinostatin DNA damage 30 min before lysis. Potency, µM (series often up to 57.5 µM), without a hit: top-dose activation, usual class: activators. 320,000 tested, 0.19% active. AID 485349; further: potency means the concentration at half of the fitted maximal effect; % of control where 0% means no effect; nearly all actives have a fitted effect of over 45% in size
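ATM-like activity read as KAP-1 phosphorylation via AlphaLISA donor/acceptor antibody pairs after lysis and 6 hr at 25C. Cells were ATM-null patient fibroblasts (F2112, hTERT), dosed 60 min, then exposed to the DSB inducer NCS for 30 min.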
Starred values were filed as active, the others as inactive; [ ] = remark or other dose. Hits are enriched below; roughly 1.4% of the tested compounds scored in any of these assays. Unless noted, the call rests on the fitted dose curve; in most records, active means well fitted curve in the direction sought with a large enough effect; inconclusive means small, poorly fitted or top-dose-only effect, or another doubt; inactive means no such curve, though single readings can be large; an effect the other way counts as inactive or inconclusive.

`O=C(NCCCc1ccccc1)c1cccc(Br)c1` gave TrxR1 substrate -1%, TrxR1 inh 24%, Pin1 inhibitor -1% and Akt phos inh inactive.
`COc1ccc(-c2nsc(SCC(=O)Nc3cc(C)on3)n2)cc1` gave TrxR1 substrate 13%[57.1 µM], TrxR1 inh 7%[57.1 µM], Pin1 inhibitor -4%, Akt phos inh -81%*, N370S GC -11% and AT treatment -3%.
Screening O=S1(=O)C=C(Sc2nc3ccccc3s2)c2ccccc21 returned TrxR1 substrate 0%[57.1 µM], TrxR1 inh 2.5µM*, Pin1 inhibitor 12%, Akt phos inh -108%*, N370S GC 14% and AT treatment inconclusive.
CCCCOc1ccc(C(=O)NCC(=O)NCC(=O)OCC)cc1 was read as TrxR1 substrate -4%, TrxR1 inh -1%, Pin1 inhibitor 8%, Akt phos inh inactive, N370S GC -26% and AT treatment 1%.
`Cc1ccc(-n2ncc(C(=O)N3CCN(C(=O)c4ccco4)CC3)c2C2CCN(C(=O)OC(C)(C)C)CC2)cc1` gave TrxR1 substrate -3%, TrxR1 inh 10% and Pin1 inhibitor -8%.
COc1ccc(C2c3c(ncn(CCc4ccccc4)c3=N)Oc3ccc4ccccc4c32)cc1OC (stereo not given) was read as Pin1 inhibitor 3%.
Screening COc1ccc(-n2nnnc2S(=O)(=O)Cc2ccc(C(=O)O)cc2)cc1 returned TrxR1 substrate 1%, TrxR1 inh 16µM*, Akt phos inh inactive, N370S GC 15% and AT treatment 14%.
For Cc1oc2c(c1C(=O)c1ccc(Cl)cc1)C(=O)C(=O)c1ccccc1-2 the results were TrxR1 substrate 79µM*, TrxR1 inh 2%, Pin1 inhibitor -2%, Akt phos inh inactive, N370S GC 16% and AT treatment inconclusive.
c1ccc2c(c1)nc(N1CCCCC1)c1ccccc12 was read as TrxR1 substrate 19%, TrxR1 inh 22%, Pin1 inhibitor 9%, Akt phos inh inactive, N370S GC -1% and AT treatment 14µM*.
`O=C(NC(NNc1ccc([N+](=O)[O-])cc1)(C(F)(F)F)C(F)(F)F)c1ccccc1Cl` gave TrxR1 substrate -22%, TrxR1 inh 3.2µM*, Pin1 inhibitor inconclusive, Akt phos inh inactive, N370S GC -30% and AT treatment 24%.
Cn1cnc([N+](=O)[O-])c1Sc1ccc(Br)cc1 was read as TrxR1 substrate 1%, TrxR1 inh inconclusive, Pin1 inhibitor -2%, Akt phos inh inactive, N370S GC -5% and AT treatment 10%.
Screening Cc1ccc2cc(CN(Cc3ccco3)Cc3nnnn3Cc3ccco3)c(=O)[nH]c2c1 returned TrxR1 substrate -6%, TrxR1 inh inconclusive and Pin1 inhibitor -3%.
`COC(=O)CSc1nnc([C@H](Cc2ccccc2)NC(=O)OC(C)(C)C)o1` gave TrxR1 substrate 0%, TrxR1 inh -3%, Pin1 inhibitor -2%, Akt phos inh inactive, N370S GC -6% and AT treatment 6%.
For CCN1CCN(C2=C(NS(=O)(=O)c3ccc(C)cc3)C(=O)c3ccccc3C2=O)CC1 the results were TrxR1 substrate -2%, TrxR1 inh 79µM*, Pin1 inhibitor -13%, Akt phos inh inactive, N370S GC 0% and AT treatment 21%.
For COc1ccc(OC)c(N(CC(=O)NCCSCc2ccco2)S(=O)(=O)c2ccccc2)c1 the results were TrxR1 substrate 3%, TrxR1 inh -34%, Pin1 inhibitor 5%, Akt phos inh inactive, N370S GC -6% and AT treatment 7%.
For CS(=O)(=O)n1nc(OC(=O)c2cccc3ccccc23)cc1N the results were TrxR1 substrate -5%, TrxR1 inh 56µM*, Pin1 inhibitor 103%, Akt phos inh inactive, N370S GC -23% and AT treatment 12%.
Screening OC[C@@H]1O[C@@H](O)[C@H](O)[C@H](O)[C@@H]1O returned N370S GC -1%.
Cc1ccc(N=Cc2cccc(O)c2O)c(C)c1 was read as TrxR1 substrate -8%, TrxR1 inh 32µM*, N370S GC 3% and AT treatment 7%.
Screening CC(=O)Nc1ccc(/C=C2\C=Cc3ccccc32)cc1 returned TrxR1 substrate -3% and TrxR1 inh inconclusive.
COc1cc(OC)c(OC)cc1/C=C/c1ccc2ccccc2[n+]1C was read as TrxR1 substrate -13% and TrxR1 inh -13%.
CCOc1ccccc1NC(=O)C1CCN(S(=O)(=O)c2c(C)noc2/C=C/c2ccc(C)cc2)CC1 was read as TrxR1 substrate 3%[57.1 µM], TrxR1 inh 28%[57.1 µM] and Pin1 inhibitor 0%.
`CCC1CCCCN1C(=O)CSc1nc2ncccc2[nH]1` (stereo not given) gave TrxR1 substrate -2%, TrxR1 inh 50µM*, Pin1 inhibitor inconclusive, N370S GC 3% and AT treatment 8%.
Screening O=C(Nc1cccnc1)c1ccc2nc(-c3ccccc3)c(-c3ccccc3)nc2c1 returned TrxR1 substrate -3%, TrxR1 inh 10%, Pin1 inhibitor -1%, Akt phos inh inactive, N370S GC -4% and AT treatment -2%.
O=C(CN1CCN(Cc2ccccc2)CC1)NCc1ccc(Cl)cc1 was read as TrxR1 substrate 7%[57.1 µM], TrxR1 inh 12%[57.1 µM], Pin1 inhibitor -2%, Akt phos inh inactive, N370S GC -5% and AT treatment 4%.
For Cc1nn(-c2ccccc2)c(Cl)c1CN(C(=O)CCl)c1ccc(Cl)cc1 the results were TrxR1 substrate -10%, TrxR1 inh 22µM*, Pin1 inhibitor inconclusive, Akt phos inh inactive, N370S GC 2% and AT treatment 11%.
`Cc1cc(O)c(CN2CCN(c3ccc(F)cc3)CC2)c2oc(=O)cc(C)c12` gave TrxR1 substrate 739%, TrxR1 inh 79µM* and Pin1 inhibitor -3%.
O=c1oc(-c2ccccc2)cc(Cl)c1Cl was read as TrxR1 substrate 14%[57.1 µM], TrxR1 inh 5.6µM*, Pin1 inhibitor -2%, Akt phos inh inactive, N370S GC 7% and AT treatment -12%.
